The source of these data is ChEMBL document CHEMBL3433997, “St. Jude Leishmania screening dataset” (2016).

This assay concerns the target Glucose transporter (Leishmania mexicana) (UniProt O61059). In words: ST_JUDE_LEISH: Cytotoxicity at 2uM final concentration against transgenic Leishmania Mexicana promastigotes LmGT2 that are glucose transport deficient and complemented with the L. Mexicana glucose transporter 2. Activity is measured by DNA content using SYBR green in vitro. The assay is classed as functional.
For `Cc1ccc2nc(C)cc(N/N=C/c3ccccc3[N+](=O)[O-])c2c1`, the inhibition is 7.96%.

Turning to `Cc1[nH]c2ccc(-c3ccc(N(C)C)cc3)cc2c(=O)c1Cl`, the inhibition was 2.73%.

For the molecule `Nc1c(Cl)cc(C(O)CNCCCCCCOCCc2ccc(CO)s2)cc1Cl` (stereo not given), the inhibition came to 2.21%.

In the case of `Cc1cccc2nc(-c3ccc(-c4ccc(CN5CCC(CCN6CCCCC6)CC5)cc4)cc3)[nH]c12`, the inhibition was -1.41%.

`Cn1ccnc1CNC(=O)c1ccc(-c2cccc(-c3nc4cc(C(F)(F)F)ccc4[nH]3)c2)cc1`: the inhibition amounted to 0.2%.

With `COc1c(C=NNc2nc(=Nc3ccccc3)[nH]c(=Nc3ccccc3)[nH]2)ccc(Br)c1O`, the inhibition was found to be 9.27%.

On to `O=S(=O)(c1cc(Cl)c(Cl)cc1Cl)N1CCCCC(c2ccc(C(F)(F)F)cc2)=N1`, for which the inhibition is 0.91%.

As to `COc1cc(NC(=O)NC(CCN2CCC3(CCc4ccccc43)CC2)c2ccc(Cl)c(Cl)c2)cc(OC)c1OC` (stereo not given), the inhibition was -3.62%.

Take `CN=C(Nc1c(Cl)cccc1Cl)N(C)C`: the inhibition came out at 4.17%.

For the molecule `Cc1c(Cc2ccc(F)cc2)c(Cl)nc2nc(N)nc(N)c12`, the inhibition is -0.27%.

As to `O=C1Nc2ccccc2/C1=N/NC(=S)N1CCOCC1`, the inhibition came out at 0.09%.

For the molecule `O=C(Cc1cccs1)NCC(c1ccccc1Cl)c1c[nH]c2ccccc12` (stereo not given), the inhibition was found to be 1.14%.

Turning to `Nc1nc(Nc2cccc(Cl)c2)ncc1C(=O)NCc1ccncc1`, the inhibition was 8.62%.

As to `CCN1CCC(N(Cc2ccc(-c3ccc(C(F)(F)F)cc3)cc2)C(=O)Cn2c(CCc3cccc(F)c3F)cc(=O)c3ccc(OCc4ccccc4)cc32)CC1`, the inhibition worked out at 3.52%.

For the molecule `Clc1ncccc1-c1nc(NCCC(c2ccccc2)c2ccccc2)no1`, the inhibition was 2.64%.

With `CN1c2ccc([N+](=O)[O-])cc2C(C)(C)C12C=Cc1cc(Br)cc([N+](=O)[O-])c1O2` (stereo not given), the inhibition was -0.71%.

Regarding `COc1ccc(-c2ccc(CNC(=O)c3ccc(C#N)cc3)c(F)c2)cc1CN1CCCN(C)CC1`, the inhibition is -3.44%.

For `CCc1ccc(CN2CCCCC(NC(=O)c3cc(-c4ccccc4F)cs3)C2)cc1` (stereo not given), the inhibition is 1.12%.

For `CC(C)(C)OC(=O)NCc1ccc(Nc2nnc(-c3cccc(OCC(=O)NCc4cc(C(F)(F)F)cc(C(F)(F)F)c4)c3)o2)cc1`, the inhibition was determined as 1.12%.

Regarding `NCCc1cccc(-c2cnc3[nH]cc(-c4ccc(C(=O)O)cc4)c3c2)c1`, the inhibition came out at 0.03%.

Consider `COc1ccc(-c2ccc(NC(=O)c3cccc(C#N)c3)cc2)cc1CN(C)C`, for which the inhibition was 0.41%.

Regarding `CCN1CCN(c2cc(C)c3cc(NC(=O)c4ccc(OC)c([N+](=O)[O-])c4)ccc3n2)CC1`, the inhibition amounted to 2.13%.

Consider `O=C(NCCN1CCCCC1)c1cccc(Nc2nccc(Nc3ccc(Oc4ccccc4)cc3)n2)c1`, for which the inhibition was -0.27%.

With `N#Cc1cccc(C(=O)Nc2ccc(-c3ccc(CN4CCCC4)cc3)cc2)c1`, the inhibition amounted to 3.78%.

For `COc1ccccc1Nc1nc(C)cc(NCc2ccc(-n3ccnc3)cc2)n1`, the inhibition was found to be 3.48%.

Take `CCCCCCN1CCCN(Cc2ccc(C(=O)Nc3ccc(F)c(F)c3)cc2)CC1`: the inhibition stood at 12.9%.

As to `COc1ccc(CNc2ccnc(-n3cnc4cc(C)c(C)cc43)n2)cc1Cl`, the inhibition was 2.53%.

Consider `c1ccc2c(c1)CN(Cc1ccsc1)CC1(CCN(Cc3c[nH]c4cnccc34)CC1)O2`, for which the inhibition was 6.86%.

Consider `CCCc1cc2c3c(N)nc(N)nc3ccc2n1C(CC)CC`, for which the inhibition came to 42.6%.

As for `CCc1ccc(CN2CCC(CNC(=O)c3cc(-c4cccc(C(F)(F)F)c4)cs3)C2)cc1` (stereo not given), the inhibition was -1.61%.

Consider `CN1CCCC1CNS(=O)(=O)c1ccc(C(=O)NCC2CC2)cc1` (stereo not given), for which the inhibition stood at 1.36%.

As for `Fc1ccc2[nH]c(-c3cccc(-c4ccc(CN5CCN(c6ccncc6)CC5)cc4)c3)nc2c1`, the inhibition was 0.8%.

With `O=C(Nc1cccc(-c2cccc(-c3nc4cc(F)ccc4[nH]3)c2)c1)c1csnn1`, the inhibition stood at 1.83%.

Consider `O=c1c2ccccc2[nH]c2nc3ccccc3c(Nc3ccccc3)c12`, for which the inhibition was 8.59%.

For the molecule `O=C(O)c1cc(C(F)(F)F)co1`, the inhibition was -0.54%.

For `Cc1ccc(Nc2ccnc(Nc3ccc(F)c(Cl)c3)n2)cc1O`, the inhibition is 2.04%.

With `CC(C)COc1ccc(Cl)cc1Cc1nc(-c2nc3ccc(CN4CCN(C)CC4)cc3[nH]2)co1`, the inhibition is 7.58%.

Regarding `FC(F)(F)COc1ccc2ccccc2c1CNCCCCCCNCc1c(OCC(F)(F)F)ccc2ccccc12`, the inhibition is -1.38%.

On to `CC(C)Oc1ccc(CCCON2C(=N)N=C(N)NC2(C)C)cc1`, for which the inhibition was 19%.

`Cc1noc(C)c1-c1ccc2c(Nc3ccccc3C(C)(C)C)c(C(=O)NCc3cccc4ccccc34)cnc2c1`: the inhibition turned out to be 0.05%.
